Compound activity from PubChem BioAssay.
p47phox inh = p47phox/p22phox peptide binding inhibitors, primary screen, biochemical, uHTS, NADPH oxidase regulatory subunit; Neutrophil cytosol factor 1 (Homo sapiens), P14598; fluorescence polarization, 2 h; inhibition, % at 24.7 µM; hit rate 0.53% among 220,000;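 active = inhibition above about 30%, limit read from the data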
Target sequence (P14598 whole entry, looked up): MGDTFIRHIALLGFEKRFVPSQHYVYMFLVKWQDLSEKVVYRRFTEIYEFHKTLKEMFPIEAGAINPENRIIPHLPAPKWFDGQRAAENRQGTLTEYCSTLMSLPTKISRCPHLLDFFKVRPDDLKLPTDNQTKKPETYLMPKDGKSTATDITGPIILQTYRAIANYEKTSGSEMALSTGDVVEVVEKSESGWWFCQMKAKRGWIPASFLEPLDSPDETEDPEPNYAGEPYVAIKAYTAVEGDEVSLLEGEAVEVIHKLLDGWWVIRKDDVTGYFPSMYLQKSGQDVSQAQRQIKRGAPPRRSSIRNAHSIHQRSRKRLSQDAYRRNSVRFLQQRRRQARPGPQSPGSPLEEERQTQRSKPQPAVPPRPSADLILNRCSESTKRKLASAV
Mcl1 Bid PPI = Mcl-1/Bid binding inhibitors, primary screen, biochemical, TR-FRET, 1536-well | hit rate 0.97% among 220,000 | TR-FRET Mcl-1/Bid-Dy647 peptide binding | AID 1021, 2008 | inhibition, % at 21.7 µM;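 active = compounds that cut the binding signal by more than half at the single screening dose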;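 also: His-tagged Mcl-1 with europium anti-His antibody binding Bid BH3 peptide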
m-calpain inh = inhibitors of pig calpain II, primary screen, biochemical, fluorogenic peptide substrate, 1536-well; hit rate 0.37% among 220,000; AID 1236, 2008; purified calpain II, 30 min; inhibition, % at 16 µM;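 active = inhibition above about 50%, limit read from the data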
Mcl1-Noxa inh = Mcl-1/Noxa binding inhibitors, primary screen, biochemical, TR-FRET, 1536-well | inhibition, % at 21.7 µM | Induced myeloid leukemia cell differentiation protein Mcl-1 (Homo sapiens), Q07820 | hit rate 1.5% among 220,000 | TR-FRET Mcl-1/Noxa peptide binding, 2 h | AID 1022, 2008;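 active = compounds that cut the protein-peptide binding signal by more than 50% relative to plate controls in a single-dose test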;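 also: His-tagged Mcl-1 with rhodamine Noxa BH3 peptide and terbium anti-His antibody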
Bim-Mcl-1 = inhibitors of Bim peptide binding to Mcl-1, primary screen, biochemical, bead-based flow cytometry, multiplex. Induced myeloid leukemia cell differentiation protein Mcl-1 (Homo sapiens), Q07820. Bim peptide-Mcl-1 binding. inhibition, % at 10 µM. hit rate 0.1% among 190,000; in the data active = inhibition above about 40%
14-3-3 Bad PPI = inhibitors of 14-3-3 zeta/Bad binding, primary screen, biochemical, TR-FRET, bovine 14-3-3 zeta; 14-3-3 protein zeta/delta (Bos taurus), P63103; TR-FRET 14-3-3zeta/Dy647-pBad peptide displacement, 1 h; inhibition, % at 21.7 µM; hit rate 0.71% among 220,000; AID 781, 2007;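 active = inhibition above about 70%, limit read from the data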
Target sequence (P63103 whole entry, looked up): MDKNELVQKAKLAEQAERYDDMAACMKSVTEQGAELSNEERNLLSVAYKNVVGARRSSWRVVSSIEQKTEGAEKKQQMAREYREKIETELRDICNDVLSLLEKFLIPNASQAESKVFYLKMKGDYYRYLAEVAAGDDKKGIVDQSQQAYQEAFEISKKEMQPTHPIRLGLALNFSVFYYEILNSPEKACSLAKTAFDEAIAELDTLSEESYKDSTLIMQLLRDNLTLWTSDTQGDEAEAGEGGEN
Of the large screens only hits and unclear results are named; the others gave an inactive call; [ ] = remark or other dose. Shown are actives, neighbours in structure and some others; about 3.4% of the full set was active somewhere.

O=C(CCCCCCN1C(=O)c2ccccc2C1=O)N1CCC(c2ccccc2)C1 (stereo unspecified)	m-calpain inh 53
C=C(C)C(=O)Nc1cccc(C2=NOC3(C2)C[C@@H](C(N)=O)N(C(=O)CC(c2ccccc2)c2ccccc2)C3)c1 (stereo partly specified)	Mcl1-Noxa inh 56 (no result: Bim-Mcl-1)
Cn1c(N)c(C(=O)COC(=O)c2cc(-c3ccco3)nc3ccccc23)c(=O)n(Cc2ccccc2)c1=O	Mcl1-Noxa inh 106.4
Cc1ccc(/C=N\NC(=O)CCc2n[nH]c(=O)[nH]c2=O)o1	none
NS(=O)(=O)c1ccc(CCN=C(NS(=O)(=O)c2cccs2)c2ccccc2)cc1	none
CCc1n[nH]c(=S)n1/N=C/c1cc(Br)c(OC)cc1OC	none
CCc1nc(Nc2ccc3c(c2)OCO3)c2oc3ccccc3c2n1	14-3-3 Bad PPI 70[fluorescence artefact?]
CCOC(=O)C(NCCCCl)c1ccccc1 (stereo unspecified)	14-3-3 Bad PPI 73
CN(CC(=O)Nc1ccncc1)S(=O)(=O)c1ccccc1	none (no result: 14-3-3 Bad PPI)
O=C1Nc2ccc(F)cc2C12Nc1ccccc1-c1nnc(SCc3ccccc3)nc1O2 (stereo unspecified)	none
Cc1cccc(Cn2nc(C)cc2NC(=O)CCCn2ccc([N+](=O)[O-])n2)c1	none
O=c1oc2cc(O)ccc2c2oc3cc(O)ccc3c12	Mcl1-Noxa inh 55
O=C1CN(C(=O)COC(=O)c2ccc[n+]([O-])c2)c2ccccc2N1	none
O=C(O)c1cn(-c2ccc(F)cc2)c(=O)c2ccccc12	none
CC(=O)Nc1ccc(S(=O)(=O)Nc2nc3ccccc3nc2Nc2ccc3ccccc3c2)cc1	none
CN(C)c1ccc(NC(=O)c2sc(SCC(=O)Nc3ccc(Br)cc3)nc2N)cc1	none
Cc1ccc(-n2nc3ccc(NC(=O)C(C)C)cc3n2)cc1	none
COc1ccc2nc(NC3=NCCC3)sc2c1	none
CCOc1ccc2cc(/C=C/C(=O)c3ccco3)c(Cl)nc2c1	Mcl1 Bid PPI 59
COc1ccc(OC)c(N2C(=O)[C@@H]3C(c4ccccc4Cl)=NO[C@@H]3C2=O)c1	Mcl1-Noxa inh 59.3
CC1(C)CC(=O)C(C(C#Cc2ccccc2)C2=C(O)CC(C)(C)CC2=O)=C(O)C1	Mcl1-Noxa inh 56.8
NC1=NC[C@@H](Cc2ccc(O)cc2)N1CCCCC1CCCCC1	none (no result: Bim-Mcl-1)
CCNc1nc(NCC)nc(N/N=C/c2ccc(O)c(O)c2)n1	Mcl1-Noxa inh 54
CCCSc1nc2ccsc2c(=O)n1CC	none
O=c1oc2cc([N+](=O)[O-])ccc2nc1/C=C(O)/C=C/c1ccccc1	Mcl1-Noxa inh 72 (no result: Bim-Mcl-1)
COc1cc(NC(=O)c2c(F)cccc2F)c(Cl)cc1Cl	none
CC(=O)N1CCC(N(CCN2CCOCC2)C(=S)Nc2cc(C)ccc2C)CC1	none
O=C(CP(=O)(c1ccccc1)c1ccccc1)Nc1nc2ccc(Cl)cc2s1	Mcl1 Bid PPI 97 (no result: Bim-Mcl-1)
Nc1nnc(SCC(=O)c2cccc([N+](=O)[O-])c2)s1	none
COC(=O)c1ccc(CSc2nc(-c3ccccc3)cs2)o1	Mcl1-Noxa inh 80
O=C(C(c1ccccc1)c1ccccc1)N1CCN(Cc2ccco2)CC1	14-3-3 Bad PPI 71.1
Cc1nc2sc(C(N)=O)c(N)c2c2c1CCCC2	none (no result: Bim-Mcl-1)
CN1CCc2cccc3c2[C@@H]1Cc1ccc(O)c(O)c1-3	Mcl1-Noxa inh 92
Cc1ccccc1CN1CCN(Cc2ccccc2C(F)(F)F)CC1	14-3-3 Bad PPI 74.7
CCOc1cc(NC(=S)NCCCN2CCOCC2)c(OCC)cc1NC(=O)c1ccc(C)cc1	none
COc1ccc2oc(=O)c(-c3nnc(NCc4ccco4)s3)cc2c1	Mcl1 Bid PPI 65
CSc1c(C#N)c(N)nc2sc(C(=O)c3ccc(Cl)c(Cl)c3)c(N)c12	Mcl1 Bid PPI 52 (no result: Bim-Mcl-1)
COc1ccccc1-n1cnnc1SCC(=O)c1c[nH]c2ccccc12	none
Cn1c(N)c(C(=O)COC(=O)c2cc(-c3ccco3)nc3ccccc23)c(=O)n(C)c1=O	Mcl1-Noxa inh 86.7
C/C(=N\Nc1cccc(Cl)c1)c1ccc(-n2ccnc2)cc1	none
Cc1ccc(NC(=O)CN2C(=O)S/C(=C/c3ccc(-c4cc(C(=O)O)ccc4C)o3)C2=O)cc1C	Mcl1 Bid PPI 94, Mcl1-Noxa inh 84, 14-3-3 Bad PPI 76[fluorescence artefact?]
Cc1oc2c(c1C(=O)Nc1cccc3ccccc13)CCCC2	m-calpain inh 58
O=C(CSc1nnc(SCc2ccccc2)s1)N/N=C/C=C/c1ccco1	Mcl1-Noxa inh 106.4
COc1ccc(C(C)=O)c2c(O)cccc12	m-calpain inh 68
COc1ccc(-n2c(=S)[nH]c3cc(C(=O)NCc4ccco4)ccc3c2=O)cc1OC	none
CC(=O)Nc1ccc(S(=O)(=O)NCC2CCC(C(=O)NCCC3=CCCCC3)CC2)cc1 (stereo unspecified)	m-calpain inh 52
CCN1c2ccccc2-c2nc3ccccc3n2C1c1cccs1 (stereo unspecified)	none
Clc1cccc(Cl)c1/C=N\Nc1nccs1	none
COC(=O)c1cc(N2C(=O)C3C(C2=O)C2(C)C=CC3(C)O2)ccc1Cl (stereo unspecified)	Mcl1-Noxa inh 68.8
O=c1c(-c2c(O)cc(O)c3c(=O)cc(-c4ccc(O)cc4)oc23)c(-c2ccc(O)cc2)oc2cc(O)cc(O)c12	Mcl1-Noxa inh 102.9 (no result: Bim-Mcl-1)
OC(c1ccccn1)(c1ccccn1)c1ccccn1	none
COc1nc(OC)nc(Oc2ccc([N+](=O)[O-])cc2Cl)n1	none
CCN1CCN(C(c2cccc(OC)c2)c2sc3nc(C)nn3c2O)CC1 (stereo unspecified)	none
C=CCn1c(SCC(=O)Nc2ccc(-c3nc4ccc(C)cc4s3)cc2)nnc1-c1ccccc1	Mcl1 Bid PPI 66, Mcl1-Noxa inh 70, 14-3-3 Bad PPI 92[fluorescence artefact?]
CCn1c(COc2ccc(=O)n(-c3ccccc3)n2)nnc1SC	none
CCOC(=O)/C(=C\c1ccc(OC(F)F)cc1)C1=Nn2c(nnc2-c2ccc(Cl)cc2)SC1	none
CCOC(=O)C(=O)N1CCC(C(=O)OC)CC1	none
O=C(C[n+]1cc(-c2ccccc2)n2c1CCC2)N1c2ccccc2Sc2ccccc21	Mcl1 Bid PPI 89.7
CN(C)C(=O)C1CCC(=O)N1Cc1cccs1 (stereo unspecified)	14-3-3 Bad PPI 88
Cc1cccc(C(C)C)c1NC(=O)c1ccc(CN(c2ccccc2)S(=O)(=O)c2ccccc2)cc1	none
COc1ccc(/C=N/NC(=O)CN2CCSCC2)c(OC)c1	Mcl1-Noxa inh 60
Cc1ccc2c(c1)CCCN2C(=O)c1ccc2c(c1)OCO2	m-calpain inh 50
CCn1c(SCC(=O)N/N=C/C=C/c2ccco2)nnc1-c1ccccc1	none
NC(=O)C1(N2CCCCC2)CCN(Cc2nc3ccccc3c(=O)[nH]2)CC1	none
